Most compounds without a hit are left out; they make up all but 1.8% or so of the library.
INS-1E GSIS act: GLuc luminescence reporter in INS-1E cells, primary screen for activators of glucose-dependent secretion of insulin. INS-1E GLuc reporter insulin secretion, 2-3 h. activation, % at 16.6 µM. 370,000 tested, 0.61% active. AID 743287, 2014;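 active = lowest replicate activation of at least 40%, so every replicate reaches that level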;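 also: 0% = median of neutral control wells and 100% = median of IBMX positive control wells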
F508del corr: F508del CFTR correction, initial screen, CFBE line, single point; CFBE cells, YFP halide quenching; stimulated with forskolin plus potentiator P3; % fluorescence drop versus neutral controls; activity (quench increase), % at 7.58 µM; 350,000 tested, 0.36% active;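 active = mean added fluorescence quench of at least 8% versus neutral control, with both replicates also reaching 8%; inconclusive = only one of the mean or replicate conditions met; inactive = mean below 8% and not both replicates reaching 8%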;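 also: cells transiently co-express mutant CFTR-F508del with the halide-sensitive YFP; corrector assay measuring rescue of mutant channel to the surface after 24 h compound exposure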
LGR2 inh: inhibitors of bursicon-induced LGR2 CRE-luciferase signal, primary screen, cell-based, HEK293, CRE-luciferase reporter, bursicon stimulation; 380,000 tested, 0.35% active; Drosophila bursicon receptor LGR2 (rickets); inhibition, % at 9.99 µM; bursicon-stimulated, 4 h;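 active = drop in luminescence signal, shown as inhibition above about 50% in the replicate tests, limit read from the data, passing the limit was not always enough; inconclusive = probably only some replicates passing the limit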;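 also: agonist challenge used bursicon conditioned medium at about half maximal strength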
EWS-Fli inh: EWS/Fli-driven NR0B1 reporter inhibitors, primary screen, A673 cells, NR0B1 luciferase, luminescence, MLPCN library; viability-normalised; inhibition, % at 12.6 µM; 350,000 tested, 0.67% active;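 active = mean inhibition of at least 50% after viability correction, with every replicate also passing that limit; inconclusive = mean reaches 50% but only one of two replicates passes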;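 also: firefly luciferase signal divided by Alamar Blue viability fluorescence both relative to DMSO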
RAD52 inh: RAD52 DNA annealing inhibitors, primary screen, biochemical, FRET, single point, set 2; recombinant RAD52 DNA annealing, FRET fluorescence; inhibition, % at 18.7 µM; 360,000 tested, 0.46% active; AID 651710, 2012;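 active = every replicate showing at least 50% inhibition; inconclusive = mean inhibition at least 50% but not in every replicate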
RAD54 inh: inhibitors of human RAD54 branch migration, primary screen, biochemical, fluorescence, single point. DNA repair and recombination protein RAD54-like (Homo sapiens), Q92698. RAD54 Holliday junction branch migration, FAM/BHQ fluorescence. inhibition, % at 10.4 µM. 360,000 tested, 0.14% active. AID 602329, 2012;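 active = mean normalized replicate activity at least 40 and at least half of replicates scoring 40 or more; inconclusive = only one of the two criteria met; inactive = mean below 40 and under half of replicates reaching 40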;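 also: 0% = median of neutral control wells and 100% = median of positive control wells; inhibitors cause a drop in the FAM fluorescence signal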
Target sequence (Q92698 whole entry, looked up): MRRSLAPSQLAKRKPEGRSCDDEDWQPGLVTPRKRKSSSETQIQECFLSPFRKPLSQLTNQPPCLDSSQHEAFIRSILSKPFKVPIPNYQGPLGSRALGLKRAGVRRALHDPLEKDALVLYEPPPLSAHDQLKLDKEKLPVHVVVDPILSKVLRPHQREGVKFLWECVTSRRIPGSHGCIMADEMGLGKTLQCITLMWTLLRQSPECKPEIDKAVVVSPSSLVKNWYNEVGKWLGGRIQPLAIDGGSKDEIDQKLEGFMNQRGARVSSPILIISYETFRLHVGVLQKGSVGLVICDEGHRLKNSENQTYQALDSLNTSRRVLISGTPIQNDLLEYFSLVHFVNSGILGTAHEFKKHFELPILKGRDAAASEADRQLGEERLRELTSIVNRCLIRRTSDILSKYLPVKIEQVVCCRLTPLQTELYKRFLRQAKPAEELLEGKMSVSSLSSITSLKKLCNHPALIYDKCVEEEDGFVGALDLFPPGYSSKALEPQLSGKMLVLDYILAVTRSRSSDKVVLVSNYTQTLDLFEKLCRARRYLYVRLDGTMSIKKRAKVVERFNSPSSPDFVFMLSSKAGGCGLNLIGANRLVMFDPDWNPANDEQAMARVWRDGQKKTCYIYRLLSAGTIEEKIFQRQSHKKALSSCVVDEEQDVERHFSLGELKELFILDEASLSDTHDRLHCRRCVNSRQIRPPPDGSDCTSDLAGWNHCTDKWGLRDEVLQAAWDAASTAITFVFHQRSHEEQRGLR
An asterisk follows results filed as active; ? = inconclusive; . = no result shown; + = active, no number; ! = a repeat was not active.

SMILES	INS-1E GSIS act	F508del corr	LGR2 inh	EWS-Fli inh	RAD52 inh	RAD54 inh
CCN(C[C@H]1N[C@@](Cc2ccccc2)(C(=O)OC)[C@H]2C(=O)N(Cc3ccccc3)C(=O)[C@@H]12)S(=O)(=O)c1ccc(F)cc1	-8.5	3.3	0.9	-5.4	-18.3	-1.7
COc1ccc(C2SCC(=O)N2CCc2ccc(OC)c(OC)c2)cc1 (centres undefined)	2.3	3.8	-7.7	53.9*	-16.5	.
COC(=O)c1cnc(Oc2ccc(NC(=O)NC(=O)c3c(F)cccc3Cl)cc2)cc1C(F)(F)F	6.1	0.4	-1.3	51.1*	-9.6	.
N#Cc1cccc(-c2ccc(C3[C@@H]4CN(C(=O)Nc5ccc6c(c5)OCO6)C[C@H]3N4)cc2)c1 (some centres undefined)	-36.6	-0.8	24.1	1.1	55.5*	.
COc1ccc(CC(=O)OCC(=O)c2ccc(OC)c(OC)c2)cc1	40.8*	1.8	-5.5	-5.4	-3.3	-8.1
C[C@@H]1CN([C@H](C)CO)C(=O)CCCn2nncc2CO[C@H]1CN(C)C(=O)Nc1ccnc(N2CCOCC2)c1	44.8*!	1.4	9.1	-3.6	-18.6	-3.9
COc1ccc(-c2ccc(=O)n(CC(=O)NC3CCc4ccccc43)n2)cc1OC (centres undefined)	47.2*	-1.6	.	6.3	0.3	.
CCN(CC(=O)Nc1ccc(OC)c(OC)c1)CC(=O)Nc1ccccc1C(F)(F)F	5.4	2.0	0.6	3.4	-13.2	-4.4
Cc1c(/N=C(\[O-])Nc2ccc(Br)cc2)sn[n+]1C	-5.2	0.9	81.8*	31.4	-1.7	-3.5
COc1ccc(C2=Nn3c(nnc3-c3ccncc3)SC2)cc1OC	84.5*	.	.	.	.	2.3
CC1=NC(=O)C(N=Nc2ccccc2)N1c1ccccc1 (centres undefined)	.	.	.	.	.	-6.1
N#C[C@H]1[C@H](c2ccc(C#Cc3ccccc3F)cc2)[C@@H](CO)N1C(=O)C1CC1	-0.8	-2.5	2.7	19.1	-2.5	-23.5
CN1CCCC(OC(=O)c2ccc(C#N)cc2)C1 (centres undefined)	57.4*	-3.0	2.2	3.8	-13.8	-4.4
O=C(NCCCN1CCOCC1)c1cc(Cl)ccc1Cl	3.5	-3.8	8.3	1.2	-2.6	-0.1
CC(C)CN=C(NS(=O)(=O)c1ccccc1)C(Cl)(Cl)Cl	-5.8	.	94.0*	44.9	-6.5	.
C[C@H](CO)N1C[C@H](C)[C@@H](CN(C)Cc2ccc(C(=O)O)cc2)Oc2ccc(NC(=O)CCC(F)(F)F)cc2CC1=O	-6.4	-0.9	-23.5	-2.0	-1.7	1.5
CC(C)Nc1ncnc2c1ncn2[C@H]1CN(Cc2ccc3c(c2)OCO3)C[C@@H](CO)O1	.	2.5	-3.6	-7.5	2.9	-3.2
CC(C)N1CCc2c(sc(NC(=O)c3ccc(S(=O)(=O)N4CCOCC4)cc3)c2C(N)=O)C1	-7.9	0.2	-2.7	-2.2	-244.2	21.0
COc1ccc(OC)c(-c2cc(-c3cccnc3)nc(N)c2C#N)c1	.	9.0*	9.9	56.5*	-42.1	0.3
O=c1c2ccccc2nc(-c2ccco2)n1/N=C/c1ccco1	54.5*	.	-18.8	.	.	-9.7
COc1ccc(C=C(C(=O)O)c2ccc(OC)cc2)cc1	49.1*	0.1	-49.4	-26.7	-20.8	.
COc1ccc(S(=O)(=O)N(C)C[C@@H]2Oc3ccc(NC(=O)Nc4ccc5c(c4)OCO5)cc3C(=O)N([C@@H](C)CO)C[C@H]2C)cc1	-3.2	0.9	11.2	-11.8	-4.5	56.6*
Cc1cccc(C)c1OCCNC(=O)C(=O)NCc1ccco1	0.2	1.4	33.2	56.3*	-14.7	.
COc1ccc(C2=Nn3c(nnc3-c3ccccc3OC)SC2)cc1OC1CCOC1 (centres undefined)	56.3*	9.7*	-0.2	36.0	-13.2	-2.1
N#C[C@@H]1[C@@H](c2ccc(-c3ccc(F)cc3)cc2)[C@H](CO)N1c1nc(-c2ccccc2)cs1	13.4	-3.2	1.5	-6.1	-38.3	-12.8
SMILES	INS-1E GSIS act	F508del corr	LGR2 inh	EWS-Fli inh	RAD52 inh	RAD54 inh
CCc1c(C)nc(N2CCN(c3ccccc3)CC2)[nH]c1=O	0.4	1.6	-22.6	-10.7	-18.7	-3.2
CCCc1cc(CCC)n2nc(N)nc2n1	28.1	5.4	-1.4	7.0	-8.2	.
COc1ccc(-c2cccc(NC(=O)c3ccco3)c2)nn1	6.7	1.2	1.5	-8.3	-7.0	5.5
COc1ccc(S(=O)(=O)Nc2ccccc2C(=O)NN2CCOCC2)cc1OC	6.1	-1.8	-1.1	4.8	8.4	-4.5
COc1cc2c(cc1OC)C(c1cccc([N+](=O)[O-])c1)NC(=O)C2 (centres undefined)	70.4*	-2.7	-5.9	4.1	-7.9	.
CCCN1C[C@H](C)[C@H](OC)CN(C)C(=O)c2cc(NC(=O)CC)ccc2OC[C@@H]1C	-3.4	-1.2	10.0	9.4	.	.
COc1nn(-c2ccccc2)c(=O)c(Cl)c1Cl	0.3	-2.5	-14.4	76.0*	-8.3	12.2
COCCn1c(C)cc(C2=NNC(=NC3CC3)SC2)c1C	30.3	-4.0	94.1*	90.0*	-19.5	.
CN(C)c1ccc(/C=C/c2ccc3ccccc3n2)cc1	-10.1	.	92.6*	.	-23.5	-0.4
Cc1ccc(S(=O)(=O)N2CCN(C(=O)COC(=O)/C=C/c3ccc(Cl)cc3)CC2)c(C)c1	-3.9	17.3*	-17.7	0.1	-4.7	-11.3
Cc1ccc(-c2nc3ncccn3c2N)cc1	21.3	1.8	11.6	-17.2	-12.1	.
O=C(Nc1cc(F)ccc1F)N1CC(=O)N2[C@@H](CO)[C@H](c3ccc(C#CC4CCCCC4)cc3)[C@@H]2C1	-15.3	9.9*	0.3	-10.3	10.5	.
Cc1nc2ncnn2c(C)c1CCC(=O)Nc1ccc(S(=O)(=O)N2CCCCCC2)cc1	.	.	.	.	.	15.6
CCCC#Cc1ccc([C@@H]2[C@H](CO)N3CCCCN(S(=O)(=O)Cc4ccccc4)C[C@@H]23)cc1	-17.1	-5.5	5.7	58.7*	29.8	2.3
O=c1cc(-c2c(F)c(F)c(F)c(F)c2F)oc2ccccc12	44.5	1.1	67.2*	48.8	-5.1	7.1
Cc1cccc(N(CC(=O)NC(C)(C)C)C(=O)CNC(=O)c2cccs2)c1C	4.5	-0.3	-3.3	0.2	0.9	.
COC(=O)C1C(=O)NC(SC)=C(C#N)C1c1ccccc1 (centres undefined)	40.0*	.	-18.6	.	.	-3.9
O=C(Nc1cccc(F)c1)N1C[C@@H]2N[C@H](C1)C2c1ccc(-c2ccc(F)cc2)cc1 (some centres undefined)	-29.6	-3.2	18.6	2.6	50.5*	.
